The list is not random: actives were taken first. Their share in the collection is about 12%.
BAZ2B block = qHTS Assay for Inhibitors of BAZ2B; 360,000 tested, 4.4% active; AID 504333, 2011; AlphaScreen BAZ2B-H3K14Ac peptide displacement; Potency, µM (highest dose often 114 µM), for the others: top-dose activity change, negative = inhibition, hits mostly inhibitors; note: % is set by controls: 0 for no effect and ±100 for the full control effect; nearly all actives have a fitted effect of over 60% in size
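Inhibition is scored as reduced AlphaScreen emission. The BAZ2B/b-H3(5-23)K14Ac complex (50 nM each) in PBS pH 7.4, 0.01% Tween-20 meets compound (up to 110 uM) for 30 min at RT before bead addition.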
HP1b chromo inh = HTS for Inhibitors of HP1-beta Chromodomain Interactions with Methylated Histone Tails; Chromobox protein homolog 1 (Homo sapiens), P83916; AlphaScreen HP1-beta / biotin-H3K9me3 peptide binding; Potency, µM (series often up to 114 µM), for the others: top-dose activity change, negative = inhibition, hits mostly inhibitors; 390,000 tested, 0.56% active; AID 540317, 2011; note: nearly all actives have a fitted effect of over 70% in size
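AlphaScreen: HP1-beta (50 nM) preformed 30 min with biotin-H3(1-18)K9me3 peptide (50 nM) in PBS pH 7.4, 0.01% Tween-20. Compound added for 30 min at RT, then streptavidin donor/nickel chelate acceptor beads (10 ug/mL) for 30 min.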
L3MBTL1 inh = qHTS Assay for the Inhibitors of L3MBTL1; 230,000 tested, 0.66% active; AlphaScreen L3MBTL1–H3K9me1 peptide binding; Potency, µM (top dose mostly 57.1 µM), without a hit: top-dose activity, negative = inhibition, actives largely listed as inhibitors; note: % is set by controls: 0 for no effect and ±100 for the full control effect; nearly all actives have a fitted effect of over 60% in size
Target sequence (Q9Y468 whole entry, looked up): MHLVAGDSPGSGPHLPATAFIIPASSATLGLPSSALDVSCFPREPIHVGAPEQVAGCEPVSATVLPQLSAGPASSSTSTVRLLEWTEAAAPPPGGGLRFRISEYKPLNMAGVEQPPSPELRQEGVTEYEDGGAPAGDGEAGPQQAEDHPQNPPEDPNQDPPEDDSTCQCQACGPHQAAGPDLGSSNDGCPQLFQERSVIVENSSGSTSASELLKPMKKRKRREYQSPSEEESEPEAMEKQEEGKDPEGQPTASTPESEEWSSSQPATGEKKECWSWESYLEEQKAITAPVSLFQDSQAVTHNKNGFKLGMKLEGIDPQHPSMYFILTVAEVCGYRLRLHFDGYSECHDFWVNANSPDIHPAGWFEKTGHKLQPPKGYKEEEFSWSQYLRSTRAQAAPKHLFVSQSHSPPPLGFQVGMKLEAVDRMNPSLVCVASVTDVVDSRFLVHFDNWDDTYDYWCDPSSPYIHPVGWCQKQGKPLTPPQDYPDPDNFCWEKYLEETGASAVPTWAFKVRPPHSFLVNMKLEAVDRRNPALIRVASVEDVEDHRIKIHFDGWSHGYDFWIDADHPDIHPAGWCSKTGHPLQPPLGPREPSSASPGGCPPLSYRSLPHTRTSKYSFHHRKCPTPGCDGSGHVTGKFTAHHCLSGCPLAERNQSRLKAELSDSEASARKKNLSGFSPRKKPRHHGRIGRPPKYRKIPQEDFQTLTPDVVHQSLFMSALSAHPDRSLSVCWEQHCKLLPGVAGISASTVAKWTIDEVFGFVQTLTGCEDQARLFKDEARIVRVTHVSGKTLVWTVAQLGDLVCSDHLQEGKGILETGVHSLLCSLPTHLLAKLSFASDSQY
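L3MBTL1 50 nM + b-AHA-H3(1-15)K9me1 75 nM, 30 min RT; compound added, 30 min RT; streptavidin donor/Ni-chelate acceptor beads 10 ug/mL each final, 30 min RT dark; AlphaScreen read.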
JMJD2A Tudor inh = qHTS Assay for Inhibitors of JMJD2A-Tudor Domain. Lysine-specific demethylase 4A (Homo sapiens), O75164. AlphaScreen JMJD2A-Tudor / H3K4me3 peptide binding. Potency, µM (highest dose often 114 µM), without a hit: top-dose activity change, negative = inhibition, most hits filed as inhibitors. 390,000 tested, 4.4% active. AID 504339, 2011; note: % is set by controls: 0 for no effect and ±100 for the full control effect; nearly all actives have a fitted effect of over 50% in size
G9a inh = qHTS Assay for Inhibitors of Histone Lysine Methyltransferase G9a; Histone-lysine N-methyltransferase EHMT2 (Homo sapiens), Q96KQ7; G9a H3K9 monomethylation, AlphaScreen, 2 h; Potency, µM (top dose mostly 102 µM), for inactives: top-dose activity, negative = inhibition, most hits filed as inhibitors; 350,000 tested, 8.8% active; note: % is set by controls: 0 for no effect and ±100 for the full control effect; nearly all actives have a fitted effect of over 75% in size
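Readings reflect AlphaScreen signal from monomethyl-H3K9 antibody detection. HMT at 20 nM; substrate b-H3K9 500 nM; cofactor SAM 20 uM; 2 h RT reaction; compounds tested as titrations in qHTS with 15 min preincubation.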
Sfp PPTase inh = qHTS Assay for Inhibitors of Bacillus subtilis Sfp phosphopantetheinyl transferase (PPTase); Biochemical Sfp PPTase activity, qHTS; Potency, µM, for the others: largest response in the series, negative = inhibition, most hits filed as inhibitors; 310,000 tested, 3.5% active;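 note: the enzyme is Sfp with the accession as filed and its product quenches rhodamine fluorescence; 0% = enzyme reaction without inhibitor and -100% = no enzyme wells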
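Fluorescence-quenching assay: 15 nM Sfp-PPTase preincubated 15 min at room temperature with compound, then 5 uM rhodamine-CoA and 12.5 uM BHQ-2-labelled YbbR peptide added. Fluorescence (ex 525/em 598 nm) read at start and after 30 min; difference gives rate.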
* hit, by the source's call; ? = inconclusive; . = not tested or not shown; ! = a repeat was not active; [ ] = another dose, or the depositor's remark. Calls come from the whole dose curve; as a rule, active = well fitted curve in the direction sought with a large enough effect; inconclusive = small, poorly fitted or top-dose-only effect, or another doubt; inactive = no such curve, though single readings can be large; an effect the other way counts as inactive or inconclusive. Potency is the fitted concentration of half-maximal effect.

SMILES | BAZ2B block | HP1b chromo inh | L3MBTL1 inh | JMJD2A Tudor inh | G9a inh | Sfp PPTase inh
Cc1oc(-c2ccccc2)cc1C(=O)NC(Cc1c[nH]c2ccccc12)C(=O)O (configuration not stated) | -38.9% | -4.5% | -9.3% | ? | ? | 39.8µM*
c1csc(CNc2cc(-c3ccoc3)ncn2)c1 | . | . | . | . | -29.7%[0.501 µM] | 31.6µM*
O=C(Cc1nc2ccccc2s1)c1ccc(O)cc1O | -2.7% | . | -12.5% | . | ? | 50.1µM*
C#CCOCCOCCOCCNc1nc(N2CCN(C(=O)C([C@@H](C)CC)n3cc(C(N)COC(=O)C(F)(F)F)nn3)CC2)nc(N2CCN(C(=O)C([C@@H](C)CC)n3cc(C(N)CC(C)C)nn3)CC2)n1 (some centres not stated) | . | 29.0% | . | 79.4µM* | . | .
CN(CC(=O)Nc1ccc(N2CCOCC2)cc1)C(=O)c1cc(S(=O)(=O)N(C)C)ccc1Cl | -18.7% | 4.0% | . | -16.6% | ? | 11.3%
CCn1nc(C(=O)Nc2ccccc2N2CCCC2)c2ccccc2c1=O | 39.8µM* | ? | ? | 35.5µM* | 25.1µM* | .
Cc1nc(N2CCN(Cc3ccc4c(c3)OCO4)CC2)nc2c1C(=O)CC(c1ccco1)C2 (configuration not stated) | ? | -9.2% | -10.3% | ? | 39.8µM* | -6.3%
Cc1cc2cc(CNS(=O)(=O)c3ccccc3)ccc2n1C | ? | -4.9% | . | ? | 50.1µM* | -19.9%
Cc1ccc(C(=O)Nc2cc(C(F)(F)F)ccc2-n2cncn2)o1 | 7.5% | 30.5% | 2.0% | -1.3% | -7.0%[12.7 µM] | .
c1ccc(-c2csc3ncnc(N4CCN(Cc5ccc6c(c5)OCO6)CC4)c23)cc1 | ? | 17.0% | . | ? | 10.8%[2.33 µM] | -15.4%
CC1(C)CC(=O)C2=C(C1)N(c1ccccc1C#N)C(N)=C(C#N)C2c1cccs1 (configuration not stated) | 56.2µM* | -4.8% | . | ? | 39.8µM* | -17.4%
COC(=O)c1ccc(CSc2cc(C)c3ccccc3n2)o1 | 107.4% | 70.6% | 61.2% | 58.8% | 87.7% | 25.1µM*
O=C(c1ccc(Br)cc1)N1CCN(Cc2ccccc2)CC1 | 4.5% | 29.2% | 2.8%[2.29 µM] | -12.9% | -5.1%[0.501 µM] | 8.0%
CNC(=O)C1CCC(Cn2c(=O)c3sccc3n(CC(=O)Nc3ccc(C)c(F)c3)c2=O)CC1 (configuration not stated) | -0.9% | 30.7% | . | -13.0% | 15.0%[59 µM] | .
O=C1C2CCCN2c2ccc(S(=O)(=O)N3CCOCC3)cc2N1Cc1ccccc1F (configuration not stated) | 2.5% | 44.1% | -1.0% | -10.2%[57.1 µM] | . | 14.8%
N#Cc1nc(COc2ccccc2)oc1N1CCN(c2cccc(Cl)c2)CC1 | ? | -22.6% | -1.9% | -25.1% | ? | 13.3%
C=CCN(c1ccccc1OC)S(=O)(=O)c1ccc(Cl)c(C(=O)Nc2ccc(N3CCOCC3)cc2)c1 | ? | 3.5% | ? | -30.8% | 25.1µM* | 5.9%
Cc1ccc(CN2CCN(/N=C\C(Br)=C\c3ccccc3)CC2)cc1 | ? | ? | -6.7% | 44.7µM* | ? | -24.0%
CCOC(=O)c1cnc2c(C)cc(C)cc2c1Nc1ccc(OCc2ccccc2)cc1 | -15.3% | 34.6% | . | -10.5% | 1.4%[59 µM] | .
O=C(c1ccc2nc(-c3ccco3)c(-c3ccco3)nc2c1)N1CCN(c2ccccc2)CC1 | ? | -15.6% | ? | ? | ? | ?
S=c1[nH]nc(-c2ccccc2)n1/N=C/c1cccs1 | -38.4% | -10.5% | -0.2% | 17.8µM* | 0.562µM* | -27.9%
Cc1ccc(C(c2ccc(C)o2)c2cccc([N+](=O)[O-])c2O)o1 | 39.8µM* | ? | -24.0% | 50.1µM* | 39.8µM* | ?
CC(C)CC(=O)Nc1nnc(S(=O)(=O)N(C)Cc2ccc(Cl)cc2)s1 | -10.5% | 41.8% | . | 9.0% | 5.1%[59 µM] | .
CC(=O)C1=C(c2ccc(Br)cc2)N(C(C)=O)n2c(nnc2C2CCCCC2)S1 | -14.6% | -3.6% | . | -12.0% | 11.7%[59 µM] | .
CCc1nc(Nc2ccccc2O)c2oc3ccccc3c2n1 | 79.4µM* | 17.7% | . | ? | ? | -18.5%
SMILES | BAZ2B block | HP1b chromo inh | L3MBTL1 inh | JMJD2A Tudor inh | G9a inh | Sfp PPTase inh
COc1cccc(OCCn2cccc2/C=C2/C(=N)N3OC(C)=CC3=NC2=O)c1 | ? | -2.4% | . | -10.0% | 17.8µM* | 11.4%
CCCC(C)C(=O)Nc1ccc(S(=O)(=O)N2CCCC2)cc1 (configuration not stated) | 10.4% | 21.5% | 5.7% | 0.7% | 70.8µM* | 2.8%
CCOC(=O)c1cc2c(=O)n3ccccc3nc2n(CCCOC)c1=NC(=O)c1cc2ccccc2o1 | -19.6% | 65.9% | . | 7.2% | 6.9%[59 µM] | .
CCOC(=O)c1ccc(N2CSC3=C(C#N)C(c4ccc(OC)cc4OC)CC(=O)N3C2)cc1 (configuration not stated) | 50.1µM* | 33.7% | . | -29.9% | 12.6µM* | 20µM*
COc1ccc2c(c1)C(=NNC(=O)c1ccccn1)c1cc(OC)ccc1-2 | ? | 21.8% | 2.0% | ? | ? | ?
Nc1cc(=O)[nH]c(SCc2cccc3ccccc23)n1 | -5.3% | 31.3% | . | -18.9% | 23.7% | -1.6%
O=C(CSc1nccn1C1CCCC1)Nc1ccccc1 | -28.6% | 36.7% | . | -15.2% | -27.0%[59 µM] | .
COc1cccc2c1Oc1ncccc1N(C(=O)CCC(=O)NCc1ccc(N(C)C)cc1)C2 | -0.4%[57.1 µM] | 18.0% | . | -12.6% | ? | .
CCCC[C@H](CC)CN=C(N)NC(N)=NCCCCCCN=C(N)NC(N)=NC[C@@H](CC)CCCC | . | . | . | . | ? | 8.91µM*
Fc1cccc(F)c1/C=N/N1CCOCC1 | . | 20.5% | . | -8.9% | -44.0% | 16.4%
COC(=O)c1ccccc1S(=O)(=O)N(CCCN1CCOCC1)Cc1cccs1 | 50.1µM* | ? | 17.2% | 7.94µM* | 7.94µM* | 4.0%
COc1cc2c(cc1NC(=O)c1cccc([N+](=O)[O-])c1)oc1ccccc12 | 4.3% | -13.5% | -10.9% | -16.6% | 50.1µM* | -6.4%
C=CCOc1cccc(C(=O)Nc2ncn[nH]2)c1 | 56.2µM* | 28.8% | -3.8% | -11.6% | ? | 1.3%
CCCCSc1nc(CCC)cc(=O)[nH]1 | 0.4% | 20.8% | . | -10.8% | ? | 4.8%
CC(NS(=O)(=O)c1ccc2ccccc2c1)c1ccccn1 (configuration not stated) | . | 28.2% | -6.6% | 50.1µM* | . | .
CCCN1CNc2c(c(=O)[nH]c(=S)n2CCc2c(C)cccc2C)C1 | . | 41.4% | . | -15.6% | . | .
CN(C(=O)c1nc(-c2cccc(F)c2)n2c1CCCCC2)c1ccccc1F | 1.0% | 52.5% | . | -27.1% | 8.7%[59 µM] | .

Screening results deposited in PubChem BioAssay by National Center for Advancing Translational Sciences (NCATS).
